Assay outcomes (PubChem)
DAX1 inh-1: inhibitors of human orphan nuclear receptor DAX1 (NR0B1) | 0.99% of 340,000 active | AID 504766 | HEK293 Gal4-DAX1 luciferase reporter, luminescence | inhibition, % at 6.75 µM | P51843;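 active means inhibition above the mean over all tested compounds plus 3 SD, cut at about 4.2% in these data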;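 further: 0% = DAX1-transfected cells with DMSO and 100% = empty-vector control cells with DMSO; inhibition shows as a rise in luminescence from relieved DAX1 repression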
ssDAF12 agonist: activates DAF-12 receptor from parasite S. stercoralis | HEK293 ssDAF-12/GRIP1 lit1-tk-luc reporter, luminescence; % of 3 µM dafachronic acid response | activation, % at 6.8 µM | 1% of 370,000 active;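 active means activation above the mean over all tested compounds plus 3 SD, cut at about 0.9% in these data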;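 further: 0% = DMSO-only wells and 100% = 3 µM delta7-dafachronic acid wells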
hgDAF12 agonist: hgDAF-12 agonism, primary luciferase screen | HEK293 GAL4-hgDAF12 UAS-luciferase reporter, agonist luminescence; normalized to butyrate control | activation, % at 6.8 µM | 1.8% of 370,000 active | AID 687014;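 active means activation above a cutoff set at the mean of all screened compounds plus 3 SD, cut at about 10% in these data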;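 further: 0% = DMSO wells and 100% = sodium butyrate wells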
DAX1 inh-2: blocks DAX1 repression of SF-1 activated StAR promoter. HEK293T StAR-luciferase reporter, SF-1/DAX-1 repression relief. inhibition, % at 6.8 µM. 1.1% of 370,000 active;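 active means inhibition above the mean over all tested compounds plus 3 SD, cut at about 3.6% in these data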;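 further: 0% = DAX-1 cells with DMSO and 100% = cells lacking DAX-1 with DMSO; higher inhibition means more luminescence from relief of DAX-1 repression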
AHR activator: activators of human aryl hydrocarbon receptor; activation, % at 5 µM; 2.5% of 320,000 active; P35869; AHR-responsive luciferase reporter cells, luminescence; in the data active means activation above about 47%;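 further: 0% = vehicle wells and 100% = reference agonist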
Target sequence (P35869 whole entry, looked up): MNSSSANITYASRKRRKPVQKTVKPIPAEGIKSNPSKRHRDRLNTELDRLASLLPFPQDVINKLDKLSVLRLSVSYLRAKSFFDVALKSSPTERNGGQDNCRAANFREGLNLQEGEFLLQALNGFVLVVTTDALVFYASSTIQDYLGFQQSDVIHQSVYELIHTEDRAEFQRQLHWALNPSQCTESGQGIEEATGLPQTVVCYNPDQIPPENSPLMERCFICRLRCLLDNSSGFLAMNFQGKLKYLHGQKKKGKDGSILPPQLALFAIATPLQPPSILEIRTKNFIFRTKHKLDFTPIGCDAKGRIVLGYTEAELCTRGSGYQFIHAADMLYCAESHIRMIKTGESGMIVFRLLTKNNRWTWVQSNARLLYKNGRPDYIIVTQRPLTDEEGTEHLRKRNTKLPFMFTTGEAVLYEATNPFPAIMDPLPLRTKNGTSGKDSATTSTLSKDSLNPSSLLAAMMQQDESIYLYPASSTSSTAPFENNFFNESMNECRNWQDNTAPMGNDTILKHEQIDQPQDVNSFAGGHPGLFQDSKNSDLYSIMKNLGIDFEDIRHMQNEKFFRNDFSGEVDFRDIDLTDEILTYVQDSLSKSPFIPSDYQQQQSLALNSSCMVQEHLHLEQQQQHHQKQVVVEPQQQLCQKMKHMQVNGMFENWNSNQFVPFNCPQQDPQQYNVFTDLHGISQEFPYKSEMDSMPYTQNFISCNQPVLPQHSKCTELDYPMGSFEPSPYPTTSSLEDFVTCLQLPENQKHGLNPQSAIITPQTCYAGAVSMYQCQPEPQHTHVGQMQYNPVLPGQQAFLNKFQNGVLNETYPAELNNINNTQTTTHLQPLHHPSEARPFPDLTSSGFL
hcDAF12 agonist: H. contortus DAF-12 activation, primary screen. 1.4% of 370,000 active. activation, % at 6.8 µM. HEK293 hcDAF-12 lit1-tk-luc reporter, luminescence; 0% DMSO, 100% Δ7-dafachronic acid;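 active means activation above the mean of all tested compounds plus 3 SD, cut at about 5.5% in these data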;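 further: 100% = response to 3 µM Δ7-dafachronic acid high control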
Numbers without * were called inactive; x = not tested or not shown. An excerpt weighted towards active compounds, which were near 5.7% of everything screened.

SMILES	DAX1 inh-1	ssDAF12 agonist	hgDAF12 agonist	DAX1 inh-2	AHR activator	hcDAF12 agonist
COC(=O)CCCn1cc(CN2CC(N3CCN(C)CC3)CS2(=O)=O)nn1 (stereo not drawn)	x	-1	1	-1	x	-1
O=C(Nc1cc(Cl)ccc1-n1cncn1)c1ccco1	0	-1	1	0	32	3
COc1cc(C2c3cc4c(cc3C(O)C3COCC23)OCO4)cc(OC)c1OC (stereo not drawn)	1	-1	5	0	x	-1
O=C1c2cccc3cccc(c23)C(=O)N1CCN1CCN(C(=S)Nc2ccc(F)cc2)CC1	x	x	x	x	106*	x
COc1cccc(NC(=O)CN(C)C(=O)C2CC(=O)N(CCc3ccc(OC)c(OC)c3)C2)c1 (stereo not drawn)	0	-1	1	0	x	-1
O=C(NCc1ccccc1)C(c1ccncc1)n1c(=O)c(-c2cc3ccccc3[nH]2)nc2ccccc21 (stereo not drawn)	x	2.7*	9	3	x	5.7*
Cc1sc(N/N=C/C=C/c2ccccc2)nc1-c1ccccc1	0	-1	4	0	73*	6.0*
COCCC(=O)N1CCC(Oc2ccc(C(=O)N3CCC[C@H]3CO)cc2)CC1	1	-1	-2	2	x	-2
COCCNC(=O)C1CCCN(C(=O)c2ccnc(Cl)c2)CC1 (stereo not drawn)	x	-1	1	0	x	1
CCOC(=O)c1cccc(C(=O)Nc2nc3ccc(OC)cc3s2)n1	1	-1	-1	1	14	1
OCCNc1nc(Nc2ccccc2)nc2ccccc12	-1	-1	0	0	51*	-2
CCN(CC)S(=O)(=O)c1ccc(Cl)c(C(=O)NNC(=O)c2csc(N3CCOCC3)n2)c1	1	-1	-1	-2	x	-1
COc1cc(NC(=O)c2ccccc2)c(C)cc1NC(=O)CSc1nnc(COc2ccccc2)n1Cc1ccco1	x	-1	-2	-2	x	1
O=S1(=O)CC(O)C(N(CCO)C(=S)Nc2ccccc2)C1 (stereo not drawn)	5.3*	-1	-1	0	-1	1
CCn1c(NC(=S)Nc2ccccc2)nc2ccccc21	2	0	1	1	56*	2
CCc1ccc2[nH]c(C(=O)Nc3ccc(C)c(F)c3)cc2c1	0	0	7	0	x	5.8*
Cc1ccc(S(=O)(=O)Nc2ccccc2-c2nc3ccccc3[nH]c2=O)cc1	0	-1	1	2	1	2
Cc1cc(O)ccc1NC(=S)NC(=O)c1cncc(Br)c1	0	-1	3	0	60*	0
COC(=O)c1ccccc1NC(=S)NC(=O)c1ccc2c(c1)OCO2	-1	0	1	0	x	2
O=C(Nc1ccc(Cl)cc1)Nc1cccc(C(=O)O)c1	x	-1	12*	3	-12	5
CCC(=O)Nc1c(-c2ccc3ccccc3c2)nc2ccccn12	-1	0	6	0	50*	3
Cc1ccccc1-c1nnc(-c2ccc(Cl)cc2)o1	1	-1	7	1	54*	5
O=C(NC1CCc2ccccc21)c1cc(COc2ccc(F)cc2Cl)on1 (stereo not drawn)	-1	-1	1	0	2	1
COC(=O)c1cc(-c2ccc(NC(C)=O)cc2)nc2ccccc12	-2	-2	2	-1	0	-2
O=C(COc1ccc(Br)cc1)NCCCNC(=O)c1cnccn1	-1	-1	-3	0	1	-2
SMILES	DAX1 inh-1	ssDAF12 agonist	hgDAF12 agonist	DAX1 inh-2	AHR activator	hcDAF12 agonist
Cc1cc(N)n2ncc(-c3ccc(F)cc3)c2n1	-1	-1	9	2	45	1
CC(=O)Nc1ccc(N/C=C/C(=O)c2ccco2)cc1	2	-1	4	1	2	0
CCc1ccc2nc(NC(=O)Cn3cnc4ccccc4c3=O)sc2c1	3	1.2*	5	1	9	3
Cc1cccc(C)c1Nc1nnc(SC/C(O)=C(\C#N)c2nc3ccccc3[nH]2)s1	0	1	0	0	38	3
COCCNC(=O)c1ccc2c3n(nc2c1)-c1ccccc1CO3	2	0	12*	2	-8	6.4*
CC(=O)Nc1sc(N/N=C\c2ccccc2Cl)nc1-c1cccs1	0	-1	3	-1	59*	2
O=C(Nc1ccc2c(c1)oc1ccccc12)C1CC1	2	1	9	2	74*	5
NC(=O)c1ccccc1Nc1nc(NCCO)nc(N2CCCC2)n1	4.4*	-1	0	1	4	-1
Cc1cccc(OC(C)CCN2CCC(C(O)(c3ccccc3)c3ccccc3)CC2)c1 (stereo not drawn)	x	-1	-3	0	x	3
COc1ccc2[nH]c(=O)c(CNc3ccccc3C)cc2c1	2	1.4*	7	1	7	3
CCOc1ccccc1C=NN=Cc1ccccc1O	6.8*	1.1*	-1	0	x	0
O=C(Nc1ccc(Cl)cc1)c1ccc2ncsc2c1	1	-1	7	1	49*	1
COc1cc(/C=N/NC(N)=S)cc(Br)c1OCc1ccccc1F	-2	-2	-3	-3	54*	-3
Cc1ccc(OCc2nc(C#N)c(NCc3ccco3)o2)cc1	0	-1	1	0	8	-1
CC(C)(C)C1=CC(CC(N)=O)(C(C)(C)C)OC1=O (stereo not drawn)	x	-1	0	1	x	-1
COc1ccc(/C=N\NC(=O)c2ccccc2F)cc1COc1ccc(F)cc1F	0	-1	0	-1	14	-2
Cc1ccsc1/C=N/NC(=O)CO	2	-1	-3	-1	2	-3
Cc1ccccc1Cn1cc(NC(=O)c2cc(-c3cccs3)on2)cn1	-1	-2	1	-3	14	-3
Cc1ccc(-c2nc(SCC(=O)NCC3CCCO3)c(-c3ccc(C)cc3)[nH]2)cc1 (stereo not drawn)	-1	-1	-1	-1	54*	-1
O=C(Nc1nnc(-c2ccco2)o1)C1CC1	0	-1	0	0	-2	6.4*
Cc1sc2nc(CSc3nc4ccccc4s3)[nH]c(=O)c2c1C	x	-1	3	0	14	0
O=c1c(C=NCCCn2ccnc2)c(-c2ccccc2)[nH]n1-c1nc2ccccc2s1	2	-1	3	4.3*	16	-1
CCc1ccc2nc(NC(=O)C3CSC4(C)CCC(=O)N34)sc2c1 (stereo not drawn)	0	1	7	1	66*	4
C/C(=N/NC(=O)c1ccc(-c2ccccc2)cc1)c1cccc(O)c1	-1	-1	1	2	x	1
